Most compounds without a hit are left out; they make up all but 3.5% or so of the library.
TEAD-YAP inh: TEAD-YAP interaction inhibition; HEK-TIYL cells, TEAD-Gal4/YAP UAS-luciferase luminescence; inhibition, % at 9.12 µM; hit rate 1.4% among 640,000; AID 1259422; in the data active means inhibition above about 32%
MITF primary: blocks human microphthalmia-associated transcription factor. O75030. AlphaScreen MITF homodimerization, bead proximity signal. inhibition, % at 2.6 µM. hit rate 0.91% among 650,000. AID 1259374; in the data active means inhibition above about 50%
GPR151 activ: activators of human GPR151; Q8TDV0; PathHunter beta-arrestin GPR151 cells, luminescence; activation, % at 11.2 µM; hit rate 1% among 650,000; in the data active means activation above about 4.9%
Target sequence (Q8TDV0 whole entry, looked up): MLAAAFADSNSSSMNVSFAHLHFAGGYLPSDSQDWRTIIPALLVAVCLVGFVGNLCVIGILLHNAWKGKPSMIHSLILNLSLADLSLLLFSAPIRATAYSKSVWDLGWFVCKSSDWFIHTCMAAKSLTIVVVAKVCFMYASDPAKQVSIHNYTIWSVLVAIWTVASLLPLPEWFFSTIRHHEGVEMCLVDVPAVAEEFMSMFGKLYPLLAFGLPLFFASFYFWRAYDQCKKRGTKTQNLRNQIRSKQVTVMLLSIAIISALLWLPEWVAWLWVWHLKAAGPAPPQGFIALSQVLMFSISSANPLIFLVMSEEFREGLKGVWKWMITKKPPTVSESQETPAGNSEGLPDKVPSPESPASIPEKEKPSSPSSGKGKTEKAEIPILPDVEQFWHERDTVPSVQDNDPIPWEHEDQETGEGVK
FBW7 act: human FBW7 E3 ligase activation, primary screen; hit rate 0.13% among 650,000; AlphaScreen FBW7–phospho-cyclin E peptide binding, activator screen; normalized activity (activation), % at 26.1 µM; AID 1259310; in the data active means normalized activity above about 1.9%;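 further: purified mutant Fbw7 with reduced substrate affinity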
Large screens that a line does not name were inactive.

O=C1CCCN1CCCNc1nc(-c2csc3ccccc23)nc2c1ncn2Cc1ccc(C(F)(F)F)cc1	none
O=[N+]([O-])c1cccnc1N/N=C/c1ccccc1O	TEAD-YAP inh 47
O=C(Nc1ccc2[nH]c(=O)[nH]c2c1)c1ccc2c(=O)n3c(nc2c1)CCCCC3	none
COc1ccccc1N1CCN(C(=O)c2cc(Br)cc(Br)c2)CC1	TEAD-YAP inh 58.4
CC(C)(C)n1nnnc1C(c1cc2cc3c(cc2[nH]c1=O)OCCO3)N1CCOCC1 (configuration not stated)	none
O=C(/C=C/Nc1ccc([N+](=O)[O-])cc1Br)c1ccccc1	TEAD-YAP inh 42.7
COc1cccc(NC(=S)NC(=O)c2cccc(F)c2)c1	none
Cc1ncn(-c2ccc(Nc3ncc(Br)c(-c4cnn(C)c4)n3)cc2)n1	TEAD-YAP inh 69
CN(C)c1ccc(C(=O)Nc2ccccc2Br)cc1	TEAD-YAP inh 65
Cc1ccc(NC(=O)CC2SC(N)=NC2=O)cc1 (configuration not stated)	none
CCOC(=O)C(C)Oc1cc(Br)c(C=O)cc1OC (configuration not stated)	none
CC12CCC(C/C1=N\Nc1ccc([N+](=O)[O-])cc1[N+](=O)[O-])C2(C)CBr (configuration not stated)	none
CCCCCCC1(O)C(C)C(c2ccc(N(C)C)cc2)NC(c2ccc(N(C)C)cc2)C1C (configuration not stated)	MITF primary 61
O=C1/C(=C/c2cccnc2)C(N2CCOCC2)=NN1c1ccc([N+](=O)[O-])cc1	none
CCCCOc1cc2oc(=O)cc(C)c2cc1Cl	none
Clc1cccc(-c2cnn3c(N4CCOCC4)ccnc23)c1	TEAD-YAP inh 77
Cc1ccc(-c2ccccc2)n1-c1ccc(O)c(C(=O)O)c1	MITF primary 78
CCOc1ccc(CNc2nc3nc(C)cc(=O)n3[nH]2)cc1	none
CCOc1cc(/C=C2\SC(=S)N(CCCC(=O)O)C2=O)ccc1O	TEAD-YAP inh 82
CC(=O)Nc1nc(-c2nc3ccccc3s2)cs1	TEAD-YAP inh 38.1
NC(=O)CSc1nnc(-c2ccc3c(c2)OCO3)o1	TEAD-YAP inh 45
CCN1C(=O)S/C(=C/c2cc(C)n(-c3ccccn3)c2C)C1=O	TEAD-YAP inh 69
NC1=NC(=O)/C(=C\c2ccc([N+](=O)[O-])o2)S1	MITF primary 80
COc1ccc(Cl)cc1NS(=O)(=O)c1ccc(OC)c(C)c1C	TEAD-YAP inh 42.5
CCC(C)NCCOCCOc1ccc(Cl)cc1Br (configuration not stated)	none
c1ccc(-c2nnc3sc(CN4CCc5ccccc5C4)cn23)cc1	none
Cc1ccc(NSc2ccccc2[N+](=O)[O-])cc1	TEAD-YAP inh 56.3
N#Cc1c(-c2ccccc2)cc(-c2ccccc2)nc1SCc1ccc(Cl)c(Cl)c1	none
O=C(COc1ccc(Oc2ccccc2)cc1)NCc1cn2ccccc2n1	TEAD-YAP inh 55.2
CCOC(=O)c1c(C)c(C(=O)NCCCOC)c(C)n1C	none
Cc1cccn2cc(-c3ccc(NC(=O)CC(C)C)cc3)nc12	none
O=[N+]([O-])c1cccc(S(=O)(=O)N2CCc3ccccc3C2)c1	none
C=CCc1ccc(OCCCNC(C)CC)c(OC)c1 (configuration not stated)	none
c1ccc(COc2ccc(OCCN3CCCC3)cc2)cc1	none
Cn1c(=O)c2c(ncn2Cc2cccc(I)c2)n(C)c1=O	TEAD-YAP inh 39
O=C(N/N=C/c1cc([N+](=O)[O-])ccc1O)C(O)c1ccccc1 (configuration not stated)	none
COc1cccc(/C=N\Nc2cc(C)nc(-c3ccccc3O)n2)c1O	TEAD-YAP inh 39
CCN(CC)CCCNc1nc2ccccc2c2nc(-c3ccncc3)nn12	TEAD-YAP inh 80
c1ccc2c(Nc3nc(Nc4ccc5c(c4)OCO5)c4ncn(-c5ccsc5)c4n3)nccc2c1	TEAD-YAP inh 49
CCc1cc2cc3c(cc2nc1SCC(=O)NC(C)(C)C)OCCO3	TEAD-YAP inh 47
Cc1oc2c(c1C(=O)N1CCN(c3ccc([N+](=O)[O-])cc3)CC1)CCCC2	none
CCOC(=O)c1[nH]c(C)c(C(=O)Nc2cccc(C)c2C)c1C	TEAD-YAP inh 42
Cc1ccc(S(=O)(=O)Nc2ccccc2C(=O)Nc2nc3c(C)cccc3s2)cc1	TEAD-YAP inh 46
Cc1ccc([N+](=O)[O-])c(OCCCN2CCN(Cc3ccccc3)CC2)c1	none
CCOC(=O)c1ccc(N=c2oc3cc(O)ccc3cc2-c2nc3ccccc3[nH]2)cc1	none
Nn1c(SCC(=O)NC2CCCc3ccccc32)nnc1C(F)(F)F (configuration not stated)	TEAD-YAP inh 34
CC(C)[C@@H](Cn1nc(C2CC2)ccc1=O)NC(=O)c1nccc2ccccc12	none
COc1ccc2c(c1)C=C/C(=C\c1cccc[n+]1C)N2C	TEAD-YAP inh 80
N/C(=N\S(=O)(=O)c1ccc(Cl)cc1)c1ccccc1	none
CN(C)S(=O)(=O)N=C1C=CC(=NS(=O)(=O)N(C)C)C=C1	MITF primary 55
CC(C)(C)NC(=O)Cn1nc2c3ccccc3nc(C3CC3)n2c1=O	TEAD-YAP inh 44
CCS(=O)(=O)c1ncc(Cl)c(C(=O)Nc2ccc(OC)c(Cl)c2)n1	TEAD-YAP inh 49.7
CCNc1nc(Nc2ccccc2)c2cnn(C)c2n1	none
CCCOc1ccc(C(CC(=O)O)NC(=O)c2cccc(OC)c2)cc1 (configuration not stated)	none
COc1cccc(NC(=O)C(Sc2nnc(N)s2)c2ccccc2)c1 (configuration not stated)	none
CCN(CC)c1ccc(/C=N/Nc2ccccc2[N+](=O)[O-])c(O)c1	TEAD-YAP inh 40
CCCCOc1ccc(/C=C2\N=C(c3ccc(C)cc3)OC2=O)cc1	none
CCSc1nnc2c(n1)OC(c1cc3c(cc1Br)OCO3)N(C(C)=O)c1ccccc1-2 (configuration not stated)	none
N=c1c2c(-c3ccccc3)c(-c3ccccc3)n(Cc3ccco3)c2ncn1CCO	TEAD-YAP inh 68
CC(C)Oc1ccccc1/C=C(\C#N)C(=O)NCCc1ccccc1	TEAD-YAP inh 50
O=C(c1ccc(Cl)cc1)c1cc([N+](=O)[O-])ccc1N1CCOCC1	TEAD-YAP inh 52.6
COc1cccc(OC)c1C(=O)Nc1ccc(-c2cn3c(C)csc3n2)cc1	TEAD-YAP inh 38
Nc1ncnc(N2CCCCC2)c1[N+](=O)[O-]	TEAD-YAP inh 37
COc1ccccc1NC(=O)CC(NCCCN1CCOCC1)C(=O)O (configuration not stated)	none
C(=N/Nc1nnc2c(n1)[nH]c1ccccc12)/c1c[nH]c2ccccc12	none
COc1cc(OC)cc(-n2nc(C(=O)NCCc3ccc(OC)c(OC)c3)c3ccccc3c2=O)c1	none
COc1cccc(/C=N/NC(=O)c2cc(-c3ccco3)[nH]n2)c1O	none
O=C(Cc1ccc(Cl)cc1)Nc1ccc(C(=O)N2CCCCC2)cc1	none
COC(=O)c1nn(-c2ccc(F)c(Cl)c2)cc1O	none
Cc1cccc(Oc2ccc(NC(=O)c3ccccc3C(=O)O)cc2)c1C	none
CCN(CC)C(=O)c1sc2nc3c(cc2c1N)C1CCN3CC1	none
CC(C)(C)c1ccc(C(=O)NCCOc2ccccc2Cl)cc1	TEAD-YAP inh 66
